# Laboratory results: article PMC8384837, “Expanding the binding specificity for RNA recognition by a PUF domain”
# What was measured:
# Test in all cases: yeast three-hybrid, YBZ-1, SC-Leu-His + 0.5 mM 3-AT, 4 days
# Conditions in all cases: tags: N-Gal4 AD-HA kept; label: inside an RPR1-promoter hybrid RNA with tandem MS2 sites; ssRNA
# PUM1 PUF domain R3-TRV = PUM1 PUF domain R3-TRV (Homo sapiens, UniProt Q14671 828-1176, C935T;Q939V)
# In short: (§1)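 The interaction score is the log change in variant frequency from input to selection. Scores were computed in log2 with a pseudocount of 1 for absent variants, using Illumina sequencing of PCR-amplified repeat regions. The input came from four days on SC-Leu and the selection from four days on SC-Leu-His + 0.5 mM 3-AT. The cells were strain YBZ-1 (LexA–MS2 coat fusion, HIS3 reporter) co-expressing Pumilio-1 PUF domain libraries and matching RNA elements from a centromeric plasmid.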
# PUM1 PUF domain R3-LRL = PUM1 PUF domain R3-LRL (Homo sapiens, UniProt Q14671 828-1176, C935L;Q939L)
# In short: as §1
# PUM1 PUF domain R4-QPC = PUM1 PUF domain R4-QPC (Homo sapiens, UniProt Q14671 828-1176, N971Q;H972P;Q975C)
# In short: as §1
# PUM1 PUF domain R4-SRS = PUM1 PUF domain R4-SRS (Homo sapiens, UniProt Q14671 828-1176, N971S;H972R;Q975S)
# In short: as §1
# PUM1 PUF domain R8-KFM = PUM1 PUF domain R8-KFM (Homo sapiens, UniProt Q14671 828-1176, N1122K;Y1123F;Q1126M)
# In short: as §1
# PUM1 PUF domain R8-RFA = PUM1 PUF domain R8-RFA (Homo sapiens, UniProt Q14671 828-1176, N1122R;Y1123F;Q1126A)
# In short: as §1
# PUM1 PUF domain R6-FYK = molecular target: T1, PUM1 PUF domain R6-FYK (Homo sapiens, UniProt Q14671 828-1176, N1043F;Q1047K)
# T1 sequence: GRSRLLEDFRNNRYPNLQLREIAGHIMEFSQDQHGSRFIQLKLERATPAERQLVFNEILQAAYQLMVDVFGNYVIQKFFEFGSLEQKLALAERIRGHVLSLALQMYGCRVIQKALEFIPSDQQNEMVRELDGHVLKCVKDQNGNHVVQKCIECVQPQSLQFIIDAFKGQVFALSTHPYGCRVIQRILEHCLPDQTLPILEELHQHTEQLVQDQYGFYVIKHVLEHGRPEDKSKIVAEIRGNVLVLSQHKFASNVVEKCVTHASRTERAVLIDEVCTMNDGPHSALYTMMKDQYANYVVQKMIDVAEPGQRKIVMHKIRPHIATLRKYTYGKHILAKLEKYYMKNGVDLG
# In short: as §1
# PUM1 PUF domain R5-RGN = PUM1 PUF domain R5-RGN (Homo sapiens, UniProt Q14671 828-1176, C1007R;R1008G;Q1011N)
# In short: as §1
# PUM1 PUF domain R3-SRW = PUM1 PUF domain R3-SRW (Homo sapiens, UniProt Q14671 828-1176, C935S;Q939W)
# In short: as §1
# PUM1 PUF domain R4-DRI = PUM1 PUF domain R4-DRI (Homo sapiens, UniProt Q14671 828-1176, N971D;H972R;Q975I)
# In short: as §1
# PUM1 PUF domain R3-SSQ = PUM1 PUF domain R3-SSQ (Homo sapiens, UniProt Q14671 828-1176, C935S;R936S)
# In short: as §1
# PUM1 PUF domain R3-VCI = PUM1 PUF domain R3-VCI (Homo sapiens, UniProt Q14671 828-1176, C935V;R936C;Q939I)
# In short: as §1
# PUM1 PUF domain R7-MSG = PUM1 PUF domain R7-MSG (Homo sapiens, UniProt Q14671 828-1176, S1079M;N1080S;E1083G)
# In short: as §1
# PUM1 PUF domain R3-QRI = PUM1 PUF domain R3-QRI (Homo sapiens, UniProt Q14671 828-1176, C935Q;Q939I)
# In short: as §1
# PUM1 PUF domain R2-RRV = PUM1 PUF domain R2-RRV (Homo sapiens, UniProt Q14671 828-1176, N899R;Y900R;Q903V)
# In short: as §1
# PUM1 PUF domain R1-KYV = PUM1 PUF domain R1-KYV (Homo sapiens, UniProt Q14671 828-1176, S863K;R864Y;Q867V)
# In short: as §1
# PUM1 PUF domain R5-RSS = PUM1 PUF domain R5-RSS (Homo sapiens, UniProt Q14671 828-1176, C1007R;R1008S;Q1011S)
# In short: as §1
# PUM1 PUF domain R5-KNL = PUM1 PUF domain R5-KNL (Homo sapiens, UniProt Q14671 828-1176, C1007K;R1008N;Q1011L)
# In short: as §1
# PUM1 PUF domain R5-RCD = PUM1 PUF domain R5-RCD (Homo sapiens, UniProt Q14671 828-1176, C1007R;R1008C;Q1011D)
# In short: as §1
# PUM1 PUF domain R5-KRA = PUM1 PUF domain R5-KRA (Homo sapiens, UniProt Q14671 828-1176, C1007K;Q1011A)
# In short: as §1
sequence,measurement,setting,value
GGCUAGAACUAGUGGAUCCCCCGGCGCCCGGCGGCUCGAGCCCGGGUAAGUGUAAUUAGUCUGCAUGCCGCCGGGCGCCAUGCCUGCAGGUCGACUCUAGAAAACAUG,binding signal,PUM1 PUF domain R3-TRV,2.79 log2 enrichment (interaction score)
same,binding signal,PUM1 PUF domain R3-LRL,0.28 log2 enrichment (interaction score)
GGCUAGAACUAGUGGAUCCCCCGGCGCCCGGCGGCUCGAGCCCGGGUAAGUGUAUAUAGUCUGCAUGCCGCCGGGCGCCAUGCCUGCAGGUCGACUCUAGAAAACAUG,binding signal,PUM1 PUF domain R4-QPC,2.52 log2 enrichment (interaction score)
same,binding signal,PUM1 PUF domain R4-SRS,0.95 log2 enrichment (interaction score)
GGCUAGAACUAGUGGAUCCCCCGGCGCCCGGCGGCUCGAGCCCGGGUAAGCGUAAAUAGUCUGCAUGCCGCCGGGCGCCAUGCCUGCAGGUCGACUCUAGAAAACAUG,binding signal,PUM1 PUF domain R8-KFM,2.54 log2 enrichment (interaction score)
same,binding signal,PUM1 PUF domain R8-RFA,5.73 log2 enrichment (interaction score)
GGCUAGAACUAGUGGAUCCCCCGGCGCCCGGCGGCUCGAGCCCGGGUAAGUGUAAAUAGUCUGCAUGCCGCCGGGCGCCAUGCCUGCAGGUCGACUCUAGAAAACAUG,binding signal,PUM1 PUF domain R8-KFM,2.58 log2 enrichment (interaction score)
same,binding signal,PUM1 PUF domain R4-QPC,0.51 log2 enrichment (interaction score)
same,binding signal,PUM1 PUF domain R3-TRV,2.47 log2 enrichment (interaction score)
same,binding signal,PUM1 PUF domain R8-RFA,5.72 log2 enrichment (interaction score)
same,binding signal,PUM1 PUF domain R6-FYK,5.82 log2 enrichment (interaction score)
same,binding signal,PUM1 PUF domain R5-RGN,0.69 log2 enrichment (interaction score)
same,binding signal,PUM1 PUF domain R3-SRW,2.61 log2 enrichment (interaction score)
same,binding signal,PUM1 PUF domain R4-DRI,5.23 log2 enrichment (interaction score)
same,binding signal,PUM1 PUF domain R4-SRS,3.11 log2 enrichment (interaction score)
same,binding signal,PUM1 PUF domain R3-SSQ,2.66 log2 enrichment (interaction score)
same,binding signal,PUM1 PUF domain R3-VCI,2.74 log2 enrichment (interaction score)
GGCUAGAACUAGUGGAUCCCCCGGCGCCCGGCGGCUCGAGCCCGGGUAAGUUUAAAUAGUCUGCAUGCCGCCGGGCGCCAUGCCUGCAGGUCGACUCUAGAAAACAUG,binding signal,PUM1 PUF domain R7-MSG,3.37 log2 enrichment (interaction score)
GGCUAGAACUAGUGGAUCCCCCGGCGCCCGGCGGCUCGAGCCCGGGUAAGUGUACAUAGUCUGCAUGCCGCCGGGCGCCAUGCCUGCAGGUCGACUCUAGAAAACAUG,binding signal,PUM1 PUF domain R4-SRS,1.59 log2 enrichment (interaction score)
GGCUAGAACUAGUGGAUCCCCCGGCGCCCGGCGGCUCGAGCCCGGGUAAGUGUAAGUAGUCUGCAUGCCGCCGGGCGCCAUGCCUGCAGGUCGACUCUAGAAAACAUG,binding signal,PUM1 PUF domain R3-TRV,1.18 log2 enrichment (interaction score)
same,binding signal,PUM1 PUF domain R3-QRI,3.99 log2 enrichment (interaction score)
same,binding signal,PUM1 PUF domain R3-LRL,2.89 log2 enrichment (interaction score)
GGCUAGAACUAGUGGAUCCCCCGGCGCCCGGCGGCUCGAGCCCGGGUAAGUGUAAAGAGUCUGCAUGCCGCCGGGCGCCAUGCCUGCAGGUCGACUCUAGAAAACAUG,binding signal,PUM1 PUF domain R2-RRV,2.5 log2 enrichment (interaction score)
GGCUAGAACUAGUGGAUCCCCCGGCGCCCGGCGGCUCGAGCCCGGGUAAGUGUAAAUUGUCUGCAUGCCGCCGGGCGCCAUGCCUGCAGGUCGACUCUAGAAAACAUG,binding signal,PUM1 PUF domain R1-KYV,2.06 log2 enrichment (interaction score)
GGCUAGAACUAGUGGAUCCCCCGGCGCCCGGCGGCUCGAGCCCGGGUAAGUGUCAAUAGUCUGCAUGCCGCCGGGCGCCAUGCCUGCAGGUCGACUCUAGAAAACAUG,binding signal,PUM1 PUF domain R5-RSS,2.89 log2 enrichment (interaction score)
same,binding signal,PUM1 PUF domain R5-KNL,4.73 log2 enrichment (interaction score)
same,binding signal,PUM1 PUF domain R5-RCD,3.7 log2 enrichment (interaction score)
same,binding signal,PUM1 PUF domain R5-KRA,2.92 log2 enrichment (interaction score)
GGCUAGAACUAGUGGAUCCCCCGGCGCCCGGCGGCUCGAGCCCGGGUAAGUGUUAAUAGUCUGCAUGCCGCCGGGCGCCAUGCCUGCAGGUCGACUCUAGAAAACAUG,binding signal,PUM1 PUF domain R5-RSS,2.86 log2 enrichment (interaction score)
same,binding signal,PUM1 PUF domain R5-RGN,2.27 log2 enrichment (interaction score)
same,binding signal,PUM1 PUF domain R5-RCD,2.68 log2 enrichment (interaction score)
same,binding signal,PUM1 PUF domain R5-KRA,0.81 log2 enrichment (interaction score)
